Here are results for 46 compounds from PubChem BioAssay (NCATS).

Assay [1] is described as follows: Cytotoxicity counterscreen for inhibitors of SARS-CoV-2 cell entry (AID 1645845). Further: nearly all actives have a fitted effect of over 50% in size. The essentials: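 ATP-content luminescence (ATPLite 1step, 15 min RT) read after 48 h compound exposure of Expi293F cells stably expressing human ACE2; normalized to cells-only wells and media-only wells.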
Assay [2] in a line: Primary qHTS to identify inhibitors of SARS-CoV-2 cell entry (AID 1645846). Further: nearly all actives have a fitted effect of over 45% in size. The essentials:
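Inhibition of spike-mediated entry was scored in human ACE2-transfected Expi293F cells. Particles were MLV-pseudotyped with Wuhan-Hu-1 S carrying a 19-aa C-terminal deletion; signal was luciferase after two days, scaled between spike PP and fusion-protein-free PP.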

Where [3] appears, read: activity change, negative = inhibition: at 57.1 µM (top of the series) unless noted.

Values joined by “and” are separate entries in the source; they are usually repeats but may differ in a detail not shown here. Identical values can stand only once. Records with an inconclusive call do not appear. Where a call stands in place of a potency, no number is given. Active and inactive are the calls of the source. The call rests on the fitted dose curve.
Potency means the concentration at half of the fitted maximal effect.

On to `CCOC(=O)[C@H](CCc1ccccc1)N[C@@H](C)C(=O)N1Cc2cc(OC)c(OC)cc2C[C@H]1C(=O)O`, for which the Potency result in assay [1] is “inactive”. The activity change, negative = inhibition in assay [2] (setting [3]) was -29.2%.
On the same counts, the results for `CCC1C(=O)OCC1Cc1cncn1C` (stereo not drawn) are “inactive” and 2.21%.
On the same counts, the results for `COCCCC/C(=N\OCCN)c1ccc(C(F)(F)F)cc1` are “inactive” and 2.14%.
Regarding `OC(Cn1cncn1)(Cn1cncn1)c1ccc(F)cc1F`, the Potency result in assay [1] was “inactive”. Besides, in assay [2] (setting [3]), the activity change, negative = inhibition was -13.6% and -9.57%.
For the compound `CC[C@@]1(c2ccccc2)NC(=O)N(C)C1=O`, the Potency result in assay [1] was “inactive”. In addition, the activity change, negative = inhibition in assay [2] (setting [3]) was -24.8%.
In the same order, the values of `Cc1nccn1CC1CCc2c(c3ccccc3n2C)C1=O` (stereo not drawn) are “inactive” and -12.3%.
On the same counts, the results for `COc1cc2c(cc1OC)C(=O)C(CC1CCN(Cc3ccccc3)CC1)C2` (stereo not drawn) are “inactive” and -29.7%.
For the compound `CCCCNC(=O)NS(=O)(=O)c1ccc(C)cc1`, the Potency result in assay [1] and in assay [2] (setting [3]) was “inactive” each time.
As for `CC[N+](C)(C)c1cccc(O)c1`, the Potency result in assay [1] and in assay [2] (setting [3]) was “inactive” throughout.
Consider `CN1C(CCl)Nc2cc(Cl)c(S(N)(=O)=O)cc2S1(=O)=O` (stereo not drawn), for which the Potency entry in assay [1] and in assay [2] (setting [3]) was “inactive” each time.
On to `c1cnc2cc3c(cc2n1)C1CNCC3C1`, for which the Potency entry in assay [1] is “inactive”. Besides, the activity change, negative = inhibition in assay [2] (setting [3]) was -6.05% and -6%.
Take `CN(CCOc1ccc(NS(C)(=O)=O)cc1)CCc1ccc(NS(C)(=O)=O)cc1`: the Potency entry in assay [1] was “inactive”. Besides, in assay [2] (setting [3]), the activity change, negative = inhibition was 4.03% and 4.22%.
In the case of `CC1(C)O[C@@H]2[C@@H](CO[C@@]3(COS(N)(=O)=O)OC(C)(C)O[C@@H]23)O1`, in assay [1], the Potency result is “inactive”. Also, the activity change, negative = inhibition in assay [2] (setting [3]) was -8%.
Turning to `O=C1NC(=O)C(c2ccccc2)(c2ccccc2)N1`, the Potency result in assay [1] and in assay [2] (setting [3]) was “inactive” throughout.
With `C[C@@H](c1ncncc1F)C(O)(Cn1cncn1)c1ccc(F)cc1F` (stereo partly drawn), the Potency entry in assay [1] is “inactive”. Moreover, the activity change, negative = inhibition in assay [2] (setting [3]) is -1.38%.
For `COc1c(C)c2c(c(O)c1C/C=C(\C)CCC(=O)O)C(=O)OC2`, the Potency result in assay [1] is “inactive”. The Potency in assay [2] (setting [3]) is 1000 nM (active).
On the same counts, the results for `OCCN1CCN(CCCN2c3ccccc3Sc3ccc(C(F)(F)F)cc32)CC1` are “inactive” and “inactive”.
On to `CCC(C)n1ncn(-c2ccc(N3CCN(c4ccc(OC[C@H]5CO[C@](Cn6cncn6)(c6ccc(Cl)cc6Cl)O5)cc4)CC3)cc2)c1=O` (stereo partly drawn), for which the Potency result in assay [1] was “inactive”. In addition, the activity change, negative = inhibition in assay [2] (setting [3]) is -4.73% [at 27.1 µM].
As to `CCN(CC)CCNC(=O)c1cc(Cl)c(N)cc1OC`, the Potency entry in assay [1] and in assay [2] (setting [3]) was “inactive” throughout.
Regarding `CC(C)(C(=O)O)c1ccc(C(O)CCCN2CCC(C(O)(c3ccccc3)c3ccccc3)CC2)cc1` (stereo not drawn), the Potency entry in assay [1] and in assay [2] (setting [3]) was “inactive” throughout.
As for `Cc1cc2c(s1)Nc1ccccc1N=C2N1CCN(C)CC1`, the Potency entry in assay [1] was “inactive”. Further, the activity change, negative = inhibition in assay [2] (setting [3]) was -19.8%.
On to `CCN1CCN(C(=O)N[C@@H](C(=O)N[C@@H]2C(=O)N3C(C(=O)O)=C(CSc4nnnn4C)CS[C@H]23)c2ccc(O)cc2)C(=O)C1=O`, for which the Potency result in assay [1] and in assay [2] (setting [3]) was “inactive” each time.
In the case of `COc1ccc(Cl)cc1C(=O)NCCc1ccc(S(=O)(=O)NC(=O)NC2CCCCC2)cc1`, the Potency entry in assay [1] was “inactive”. Further, the activity change, negative = inhibition in assay [2] (setting [3]) is 4.27%.
As for `COc1cc(NCc2ccc3nc(N)nc(N)c3c2C)cc(OC)c1OC`, the Potency in assay [1] is 11.2 µM (active) and 1.12 µM (active); in assay [2] (setting [3]), 2820 nM (active).
Take `Cc1nc(-c2ccc(OCC(C)C)c(C#N)c2)sc1C(=O)O`: the Potency result in assay [1] and in assay [2] (setting [3]) was “inactive” throughout.
As to `CC1=NS(=O)(=O)c2cc(Cl)ccc2N1`, the Potency result in assay [1] and in assay [2] (setting [3]) was “inactive” throughout.
Regarding `O=C(C1CCCCC1)N1CC(=O)N2CCc3ccccc3C2C1` (stereo not drawn), the Potency result in assay [1] and in assay [2] (setting [3]) was “inactive” throughout.
For `O=C(OC1C[C@H]2CC[C@@H](C1)[N+]21CCCC1)C(O)(c1ccccc1)c1ccccc1` (stereo partly drawn), the Potency result in assay [1] is “inactive”. In assay [2] (setting [3]), the activity change, negative = inhibition is -4.34%.
As to `Cc1[nH]c(=O)c(C#N)cc1-c1ccncc1`, the Potency result in assay [1] and in assay [2] (setting [3]) was “inactive” in each case.
Consider `CN(C)CCC=C1c2ccccc2C=Cc2ccccc21`, for which the Potency entry in assay [1] was “inactive”. Further, the Potency in assay [2] (setting [3]) was 14100 nM (active).
For `Cn1cc[nH]c1=S`, the Potency result in assay [1] and in assay [2] (setting [3]) was “inactive” in each case.
Turning to `Cc1ncc([N+](=O)[O-])n1CCO`, the Potency result in assay [1] is “inactive”. The activity change, negative = inhibition in assay [2] (setting [3]) is -22%.
In the same order, the values of `CCOC(=O)Nc1ccc2c(c1)N(C(=O)CCN1CCOCC1)c1ccccc1S2` are “inactive” and -15.7%.
As for `CCCCC1=NC2(CCCC2)C(=O)N1Cc1ccc(-c2ccccc2-c2nn[nH]n2)cc1`, the Potency result in assay [1] and in assay [2] (setting [3]) was “inactive” in each case.
Regarding `CCCN(CCC)S(=O)(=O)c1ccc(C(=O)O)cc1`, the Potency result in assay [1] was “inactive”. In addition, the activity change, negative = inhibition in assay [2] (setting [3]) was -14.9%.
Take `COc1cc(NC(C)CCCN)c2ncccc2c1` (stereo not drawn): the Potency result in assay [1] was “inactive”. For the same compound, the activity change, negative = inhibition in assay [2] (setting [3]) came to 2.06%.
On to `CN(C)[C@@H]1C(=O)C(C(N)=O)=C(O)[C@@]2(O)C(=O)C3=C(O)c4c(O)ccc(Cl)c4[C@@H](O)[C@H]3C[C@@H]12`, for which the Potency entry in assay [1] and in assay [2] (setting [3]) was “inactive” in each case.
Take `Nc1ccc(O)c(C(=O)O)c1`: the Potency result in assay [1] was “inactive”. For the same compound, the activity change, negative = inhibition in assay [2] (setting [3]) came out at 2.37%.
`CC(COc1ccccc1)N(CCCl)Cc1ccccc1` (stereo not drawn): in assay [1], the Potency entry is “inactive”. Besides, the activity change, negative = inhibition in assay [2] (setting [3]) is -7.59%.
As for `NS(=O)(=O)c1cc2c(cc1Cl)NC=NS2(=O)=O`, the Potency result in assay [1] and in assay [2] (setting [3]) was “inactive” throughout.
`CN(CCOc1ccc(CC2SC(=O)NC2=O)cc1)c1ccccn1` (stereo not drawn): the Potency entry in assay [1] was “inactive”. In assay [2] (setting [3]), the Potency result was “inactive” and the activity change, negative = inhibition is -30.2%.
For the compound `CCCC(CCC)C(=O)O`, the Potency entry in assay [1] was “inactive”. In assay [2] (setting [3]), the Potency entry was “inactive” and the activity change, negative = inhibition is -12.6%.
Take `C=C(c1ccc(C(=O)O)cc1)c1cc2c(cc1C)C(C)(C)CCC2(C)C`: the Potency result in assay [1] is “inactive”. In assay [2] (setting [3]), the Potency entry is “inactive” and the activity change, negative = inhibition was -6.82%.
For the compound `NC12CC3CC(CC(C3)C1)C2`, in assay [1], the Potency entry was “inactive”. Also, in assay [2] (setting [3]), the Potency result is “inactive” and the activity change, negative = inhibition was -26.7%.
Turning to `CCCN[C@H]1CCc2nc(N)sc2C1`, in assay [1], the Potency result is “inactive”. In addition, in assay [2] (setting [3]), the Potency entry was “inactive” and the activity change, negative = inhibition was -3.81%.
Take `O=C(O)c1cn(C2CC2)c2cc(N3CCNCC3)c(F)cc2c1=O`: the Potency entry in assay [1] is “inactive”. The activity change, negative = inhibition in assay [2] (SARS-CoV-2 pseudovirus cell entry assay, luminescence, at 11.3 µM (top of the series)) was -1.6%; in assay [2] (SARS-CoV-2 pseudovirus cell entry assay, luminescence, at 57.1 µM (top of the series)) it was 4.56%.
